NPR1 antag: antagonists of human natriuretic peptide receptor Npr1; P16066; HEK293 hNpr1 GloSensor cGMP, ANP-stimulated luminescence; Potency, µM (doses to about 46.3 µM), usual class: inhibitors; hit rate 1.6% among 76,000; calls by dose curve; further: nearly all actives have a fitted effect of over 60% in size
Target sequence (P16066 whole entry, looked up): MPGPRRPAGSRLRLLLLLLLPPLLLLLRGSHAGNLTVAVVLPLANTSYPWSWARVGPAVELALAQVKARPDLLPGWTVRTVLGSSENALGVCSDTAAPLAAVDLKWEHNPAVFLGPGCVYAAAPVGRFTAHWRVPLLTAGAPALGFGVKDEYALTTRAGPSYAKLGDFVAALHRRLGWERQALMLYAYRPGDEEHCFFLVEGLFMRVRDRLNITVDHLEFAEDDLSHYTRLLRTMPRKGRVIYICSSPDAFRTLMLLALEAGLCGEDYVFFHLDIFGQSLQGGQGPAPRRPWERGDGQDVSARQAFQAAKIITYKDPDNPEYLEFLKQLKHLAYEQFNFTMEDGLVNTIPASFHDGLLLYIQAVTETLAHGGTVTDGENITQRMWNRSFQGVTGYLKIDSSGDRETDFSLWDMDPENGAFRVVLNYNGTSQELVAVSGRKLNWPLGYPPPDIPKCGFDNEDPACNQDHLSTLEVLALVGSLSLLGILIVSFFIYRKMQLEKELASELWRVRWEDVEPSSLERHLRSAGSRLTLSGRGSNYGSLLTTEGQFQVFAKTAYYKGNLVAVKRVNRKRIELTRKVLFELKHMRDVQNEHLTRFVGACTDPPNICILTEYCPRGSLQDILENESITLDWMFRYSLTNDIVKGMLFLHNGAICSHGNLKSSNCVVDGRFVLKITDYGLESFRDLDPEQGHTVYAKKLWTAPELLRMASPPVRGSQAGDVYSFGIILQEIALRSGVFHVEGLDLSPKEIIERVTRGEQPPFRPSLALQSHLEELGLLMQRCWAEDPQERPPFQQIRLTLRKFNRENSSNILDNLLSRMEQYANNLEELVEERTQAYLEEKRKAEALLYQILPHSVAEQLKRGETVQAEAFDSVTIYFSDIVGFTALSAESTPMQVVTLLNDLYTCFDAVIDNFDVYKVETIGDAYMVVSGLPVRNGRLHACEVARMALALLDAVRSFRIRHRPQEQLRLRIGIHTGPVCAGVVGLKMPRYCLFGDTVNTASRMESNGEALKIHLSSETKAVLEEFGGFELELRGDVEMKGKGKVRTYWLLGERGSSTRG
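Compound pre-incubated 30 min at room temperature on GloSensor-loaded HEK293 cells stably carrying hNpr1 and the pGS-40F cGMP biosensor. Stimulation uses hNppA at 0.1 nM final; luminescence is taken at baseline and 20 min post-agonist.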
GPT2 inhibitor: inhibitors of human GPT2 alanine aminotransferase; Q8TD30; Recombinant GPT2, coupled pyruvate oxidase/HRP Amplex Red fluorescence; Potency, µM (highest dose often 57.7 µM), usual class: inhibitors; hit rate 0.25% among 100,000; AID 1671188; further: nearly all actives have a fitted effect of over 60% in size
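Fluorescence of coupled pyruvate oxidase/HRP/Amplex Red system (50uM Amplex, 30 min, dark) reports pyruvate formed by GPT2. Enzyme reaction: 10ng/uL GPT2, 2mM L-alanine, 250uM a-KG, 30 min room temperature, pH 7.5; 50uM AOA control.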
NIH3T3 tox: kills NIH 3T3 cells | NIH 3T3 viability, CellTiter-Glo ATP luminescence, 48-72 h | Potency, µM (doses to about 96.7 µM), usual class: inhibitors | hit rate 4.3% among 94,000; further: nearly all actives have a fitted effect of over 55% in size
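Mouse fibroblast NIH 3T3 cells, 400 per well, received compound via pintool and were incubated for 48 or 72 hr prior to CellTiter-Glo ATP luminescence measurement.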
HEK cytotox: kills HEK 293 cells. HEK 293 viability, ATP luminescence (CellTiter-Glo), 48-72 h. hit rate 6.6% among 94,000. AID 1345083. Potency, µM (highest dose often 115 µM), most hits filed as inhibitors; further: nearly all actives have a fitted effect of over 60% in size
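Read-out: CellTiter-Glo ATP luminescence. Cells: HEK 293, 250 cells/well. Exposure: 48 or 72 hr, 37 degree Celsius.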
FLuc inh: blocks purified firefly luciferase enzyme activity; P08659; purified P. pyralis luciferase, luminescence, biochemical; Potency, µM (series often up to 115 µM), usual class: inhibitors; hit rate 2.5% among 76,000; further: nearly all actives have a fitted effect of over 65% in size
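Biochemical qHTS: compound (6-point titration) added to 10uM D-luciferin plus 10uM ATP in Tris acetate pH 7.5 buffer with Mg, Tween-20 and BSA, then purified enzyme at 10nM; light output imaged.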
Large screens that a line does not name were inactive; ! = not active in a repeat. Only some compounds are listed: those with a hit (about 10% of all), similar ones and a draw of the others. Unless noted, the call rests on the fitted dose curve; in most records, active means well fitted curve in the direction sought with a large enough effect; inconclusive means small, poorly fitted or top-dose-only effect, or another doubt; inactive means no such curve, though single readings can be large; an effect the other way counts as inactive or inconclusive.

Fc1ccc(-c2cnc([C@@H]3COCCN3Cc3cccnc3)[nH]2)c(F)c1	GPT2 inhibitor inconclusive, NIH3T3 tox inconclusive, HEK cytotox inconclusive
COc1cccc(-c2cc(C3CCN(C(=O)Nc4ccccc4OC)CC3)[nH]n2)c1	NIH3T3 tox inconclusive, HEK cytotox 32µM
CN(C)c1cccc(C(=O)N2CCN(C(=O)c3nnn4c3COC(c3ccccc3)C4)CC2)c1 (stereo not given)	NIH3T3 tox inconclusive, HEK cytotox inconclusive, FLuc inh inconclusive
COc1ccc2nc([C@H]3CCN(Cc4cccc(C#N)c4)C3)[nH]c2c1	NIH3T3 tox 32µM, HEK cytotox 40µM
CN1CCN(C(=O)c2ccc3c(c2)NC(C)(CCCCc2ccccc2)CO3)CC1=O (stereo not given)	NPR1 antag inconclusive, NIH3T3 tox inconclusive, HEK cytotox inconclusive
O=C1CN(Cc2ccc(-c3cc(F)cc(F)c3)cc2)CCN1c1nccc(Cl)n1	NIH3T3 tox inconclusive, HEK cytotox 44.7µM
COc1ccccc1C(CC(=O)NCCc1ccccc1)c1c[nH]c2ccccc12 (stereo not given)	NIH3T3 tox 40µM, HEK cytotox inconclusive, FLuc inh inconclusive
COC(=O)[C@@H]1Cc2c([nH]c3ccccc23)[C@H]2C[C@@H](NCCCn3ccnc3)C[C@@H](c3cccc(Cl)c3)N21	NIH3T3 tox 18µM, HEK cytotox 28µM
CC(C)(C)C(=O)N1CCC2(CC1)CC(c1cccc(C(F)(F)F)c1)=NO2	HEK cytotox inconclusive (no result: NPR1 antag, GPT2 inhibitor, FLuc inh)
COc1cccc(-c2cc(C3CCN(C(=O)Nc4ccc(OC)cc4OC)CC3)[nH]n2)c1	GPT2 inhibitor inconclusive, NIH3T3 tox inconclusive, HEK cytotox inconclusive
Cc1ccc(OCc2nc(C3CCCN3C(=O)Nc3ccccc3)no2)cc1 (stereo not given)	NIH3T3 tox inconclusive, HEK cytotox 89.1µM (no result: NPR1 antag, FLuc inh)
COc1ccccc1-c1cc(C(=O)NCc2cccnc2)nn2cccc12	NIH3T3 tox inconclusive, HEK cytotox inconclusive (no result: NPR1 antag, FLuc inh)
O=C(NCc1ccc(Cl)cc1)c1noc(-c2ccc(F)cc2)n1	HEK cytotox inconclusive
CCNC(=O)NC1(CCOC)CCN(Cc2cccc(C)c2)CC1	none
O=C(c1ccsc1)N1CCN(c2cc(-c3ccc(Cl)cc3)[nH]n2)CC1	NIH3T3 tox 25µM, HEK cytotox inconclusive
Cc1noc2c(NCCN(C)C)cc(-c3ccc(F)cc3)nc12	NIH3T3 tox 40µM, HEK cytotox inconclusive
Cc1ncc2n1C(=O)N(C1CCN(Cc3ccccc3)CC1)C2	NIH3T3 tox inconclusive, HEK cytotox 100µM!
COC(=O)[C@@H]1Cc2ncn(Cc3ccc(Cl)cc3)c2CN1CCCc1ccccc1	NPR1 antag inconclusive, HEK cytotox 25µM
CN1CC(=O)N(C2CCC2)Cc2c1ncnc2N1CCC(Cc2ccccc2)CC1	NIH3T3 tox 44.7µM, HEK cytotox inconclusive
CN(C)CC(C)(C)NC(=O)c1csc2nc(-c3cccc(C(F)(F)F)c3)cn12	NIH3T3 tox inconclusive, HEK cytotox 45µM
Cc1ccc(-n2cccc2CC(=O)N(C)Cc2ccco2)cc1	NIH3T3 tox inconclusive, HEK cytotox inconclusive, FLuc inh inconclusive
CC(=O)Nc1ccc(CN2CCC(N3Cc4ccccc4C3=O)CC2)cc1	none (no result: NPR1 antag, FLuc inh)
C[S+](=O)([O-])c1cccc(NC(=O)c2nnn3c2CN(Cc2cccc(Cl)c2)C(=O)CC3)c1	NIH3T3 tox inconclusive, HEK cytotox inconclusive
O=C(C1CN(C2CCCCC2)C(=O)N1)N1CCc2ccccc2C1 (stereo not given)	NIH3T3 tox inconclusive, HEK cytotox 25.1µM (no result: NPR1 antag, FLuc inh)
CC(C)c1ccc(CC(=O)N2CCCc3ncc(C(=O)NCc4ccncc4)cc32)cc1	HEK cytotox inconclusive
c1cncc(Nc2cc3c(cn2)CN(Cc2ccc4[nH]ccc4c2)CCN3)c1	NIH3T3 tox inconclusive, HEK cytotox 89µM, FLuc inh 40µM
O=C(Cn1ccn2nc(-c3ccc(F)cc3)c(CO)c2c1=O)Nc1cccc(Br)c1	NIH3T3 tox inconclusive, HEK cytotox 45µM
O=C1[C@@H]2C[C@@H](CN2C2CCC2)Oc2ccccc2N1Cc1ccc(OC(F)(F)F)cc1	NIH3T3 tox 40µM, HEK cytotox 71µM

Bioassay records from PubChem BioAssay.
